According to PubChem BioAssay (NCATS):
Several values for one entry are separate records, joined by “and”; a condition that tells them apart may be missing. Identical values can stand only once. Results filed as inconclusive are left out. A call without a number means that no potency is given here. Activity calls are given as the source filed them. Calls come from the whole dose curve; as a rule, active = well fitted curve in the direction sought with a large enough effect; inconclusive = small, poorly fitted or top-dose-only effect, or another doubt; inactive = no such curve, though single readings can be large; an effect the other way counts as inactive or inconclusive.

Tests used:
[1] = biological target: Cytochrome P450 3A7 (Homo sapiens) (UniProt P24462); test: Cytochrome P450 family 3 subfamily A member 7 (CYP3A7) small molecule antagonists: luciferase biochemical qHTS assay (AID 1963596); note: nearly all actives have a fitted effect of over 40% in size
Cytochrome P450 3A7 (Homo sapiens), sequence (P24462 whole entry, looked up): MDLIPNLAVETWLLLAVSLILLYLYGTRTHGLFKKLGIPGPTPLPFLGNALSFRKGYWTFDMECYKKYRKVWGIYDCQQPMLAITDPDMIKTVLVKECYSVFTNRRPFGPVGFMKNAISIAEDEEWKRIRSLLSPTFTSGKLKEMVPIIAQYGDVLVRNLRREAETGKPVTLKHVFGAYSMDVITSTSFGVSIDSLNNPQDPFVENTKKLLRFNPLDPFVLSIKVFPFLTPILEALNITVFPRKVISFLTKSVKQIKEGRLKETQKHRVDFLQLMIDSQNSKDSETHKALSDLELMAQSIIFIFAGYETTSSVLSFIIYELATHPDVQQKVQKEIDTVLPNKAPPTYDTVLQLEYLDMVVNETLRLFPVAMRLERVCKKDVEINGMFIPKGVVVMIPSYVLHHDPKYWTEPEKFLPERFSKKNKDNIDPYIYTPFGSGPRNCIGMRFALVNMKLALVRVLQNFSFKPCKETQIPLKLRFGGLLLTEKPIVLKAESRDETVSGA
Outline: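 Luminescence read-out (relative luminescence units) after 20 min with detection reagent, which stops the reaction. Enzyme, proluciferin substrate and compound preincubated 10 min, RT; NADPH regeneration system then started 1 h reaction. Ketoconazole as positive control.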

[2] = Viability qHTS for spleen associated tyrosine kinase inhibitor (SYKi) naive MV4-11 cells (AID 1963823); note: nearly all actives have a fitted effect of over 40% in size
Outline: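 Seeding of 500 SYKi-naive MV4-11 cells per well onto pre-dispensed compounds preceded a 72 hr incubation at 37 C. Luminescent CellTiter-Glo signal, read after 10 min at room temperature, reflected viable cells.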

[3] = Viability qHTS for spleen associated tyrosine kinase inhibitor (SYKi) drug resistant MV4-11 cells (AID 1963824); note: nearly all actives have a fitted effect of over 35% in size
Outline: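 CellTiter-Glo luminescence, read 10 min after reagent addition, reports viability after a 72 hr compound exposure. Cells are an MV4-11 line made resistant to SYK inhibition, seeded at 500 per well onto compound-containing plates.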
Potency is the fitted concentration of half-maximal effect.

SMILES | Potency [1] | Potency [2] | Potency [3] | activity change, negative = inhibition [1] | viability (% of control) [2] | viability, % of control [3]
COc1cc(CCc2cc(NC(=O)c3ccc(N4CC(C)NC(C)C4)cc3)n[nH]2)cc(OC)c1 (stereo unspecified) | inactive | 0.82 µM (active) | 1.03 µM (active) |  |  | 
CCCCNC(=O)[C@@H]1Cc2ccccc2N1C(=O)[C@@H](N)CC | inactive | inactive | inactive |  |  | 
CCOC(=O)N1CCC(NCCNC(=O)c2ccccc2C)CC1 | inactive | inactive | inactive |  |  | 
O=C(O)[C@H]1Cc2ccccc2CN1 |  |  |  | 2.34% [at 11.5 µM] (inactive) | 95.6% [at 4.97 µM] (inactive) | 101% [at 4.97 µM] (inactive)
O=c1[nH]c(=O)n([C@H]2C[C@H](O)[C@@H](CO)O2)cc1C(F)(F)F | inactive | 2.11 µM (active) and 1.66 µM (active) | 2.11 µM (active) and 2.35 µM (active) |  |  | 
COc1ccc(C2=N[C@@H](c3ccc(Cl)cc3)[C@@H](c3ccc(Cl)cc3)N2C(=O)N2CCNC(=O)C2)c(OC(C)C)c1 | inactive | 20.6 µM (active) | 10.3 µM (active) |  |  | 
Nc1c(CC(=O)O)cccc1C(=O)c1ccc(Br)cc1 | inactive | inactive | inactive |  |  | 
c1cc(OCCCN2CCCCC2)ccc1CN1CCCCC1 | inactive | inactive | inactive |  |  | 
O=C(NCCCCN1CCN(c2cccc(Cl)c2Cl)CC1)c1cc2ccccc2s1 | 2.82 µM (active) | 23.1 µM (active) | 23.1 µM (active) |  |  | 
O=C(O)[C@@H]1C[C@H]2C[C@@H](CCc3nn[nH]n3)CC[C@H]2CN1 | inactive | inactive | inactive |  |  | 
CCCCCOC(=O)Nc1nc(=O)n([C@@H]2O[C@H](C)[C@@H](O)[C@H]2O)cc1F | inactive | inactive | inactive |  |  | 
O=C(O)c1cccc(S(=O)(=O)N2CCc3ccccc3C2)c1 | inactive | inactive | inactive |  |  | 
CCCCN(CCCC)CC(O)c1cc(Cl)cc2c1-c1ccc(Cl)cc1/C2=C/c1ccc(Cl)cc1 (stereo unspecified) | inactive | 20.9 µM (active) | 18.8 µM (active) |  |  | 
COc1cncc(C#Cc2ccccn2)c1 | inactive | inactive | inactive |  |  | 
CCc1cc(CN2CC(C(=O)O)C2)sc1-c1noc(-c2ccc(Oc3ccccc3)cc2)n1 | inactive | inactive | inactive |  |  | 
c1cc(-c2cc(C3CCNCC3)[nH]n2)ccn1 | inactive | inactive | inactive |  |  | 

SMILES | Potency [1] | Potency [2] | Potency [3] | activity change, negative = inhibition [1] | viability (% of control) [2] | viability, % of control [3]
CCCn1cnc2c1c(=O)n(CCCCC(C)=O)c(=O)n2C | inactive | inactive | inactive |  |  | 
COc1ccc(NC(=O)N2CCc3c2ccc2ccccc32)cc1N1CCN(C)CC1 | inactive | 9.2 µM (active) | 8.2 µM (active) |  |  | 
CCC(C)(C)C1CCc2c(sc(NC(=O)c3ccc(Br)cc3)c2C#N)C1 (stereo unspecified) | inactive | inactive | inactive |  |  | 
CC(C)(C)C1CCN(C(=O)n2ncc(C(O)(c3ccccc3)c3ccccc3)n2)CC1 | inactive | 20.6 µM (active) | 8.2 µM (active) |  |  | 
O=C(COc1ccc(Cl)cc1)NC1CCC(NC(=O)COc2ccc(Cl)cc2)CC1 (stereo unspecified) | inactive | inactive | inactive |  |  | 
COc1ccc(CCCN2CCC(COC(c3ccccc3)c3ccccc3)CC2)cc1 | inactive | 10.3 µM (active) | 10.3 µM (active) |  |  | 
CC(NC(=O)C(O)C(C)C)C(=O)NC1C(=O)N(C)CCc2ccccc21 (stereo unspecified) | inactive | inactive | inactive |  |  | 
O=C(O)CC1CCC(c2ccc(-c3ccc4nc(C(=O)NCc5ccc(OC(F)(F)F)cc5)cn4c3)cc2)CC1 (stereo unspecified) | inactive | inactive | inactive |  |  | 
O=C(Nc1ccc(N2CCC(C(=O)N3CCOCC3)CC2)cc1)c1cnc(Oc2ccccc2)nc1 | inactive | inactive | inactive |  |  | 
O=C(O)c1n[nH]c2c1C[C@H]1C[C@@H]21 | inactive | inactive | inactive |  |  | 
Cc1cnn(-c2ccccc2)c1NC(=O)COCc1ccccc1 | inactive | inactive | inactive |  |  | 
Cc1cn(C[C@H](N)C(=O)O)c(=O)n(Cc2ccsc2C(=O)O)c1=O | inactive | inactive | inactive |  |  | 
N[C@@H](CC(=O)Nc1ccc(Oc2cc(F)c(F)cc2Br)cc1)C(=O)O | inactive | inactive | inactive |  |  | 
CCOCc1cc(OC)c(-c2ccc(C[C@H](NC(=O)c3c(F)cccc3F)C(=O)O)cc2)c(OC)c1 | inactive | inactive | inactive |  |  | 
Nc1nc(N)c(N=O)c(OCC2CCCCC2)n1 | inactive | 6.51 µM (active) and 6.61 µM (active) | 8.2 µM (active) and 8.33 µM (active) |  |  | 
CCCOc1ccccc1-c1nc2n[nH]nc2c(=O)[nH]1 | inactive | inactive | inactive |  |  | 
